# Source: PubChem BioAssay (NCI)
# This is part of a sample that, as a whole, favours compounds with a hit. Of some 83,000 tested, about 20% had one in any assay.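 The test compound was applied at a single concentration to cells in 96-well plates for 48 hours, and percent growth was recorded.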 A number with no mark means an inactive call. The source made the active and inactive calls. The calls were made as follows: active = growth percent below 10; inactive = the rest.
# Columns and labels:
# Test in all cases: NCI-60 one-dose screen, 48 h (100 = growth as untreated, 0 = no growth, -100 = all killed)
# Conditions in all cases: 10 µM unless noted
# SK-MEL-2 melanoma = system: SK-MEL-2 melanoma
# EKVX NSCLC = system: EKVX NSCLC
# SN12C renal = system: SN12C renal
# TK-10 renal = system: TK-10 renal
# ACHN renal = system: ACHN renal
# CAKI-1 renal = system: CAKI-1 renal
# A498 renal = system: A498 renal
# CCRF-CEM leukemia = system: CCRF-CEM leukemia
# MOLT-4 leukemia = system: MOLT-4 leukemia
# SR leukemia = system: SR leukemia
# RPMI-8226 leukemia = system: RPMI-8226 leukemia
# OVCAR-8 ovarian = system: OVCAR-8 ovarian
# OVCAR-5 ovarian = system: OVCAR-5 ovarian
# OVCAR-4 ovarian = system: OVCAR-4 ovarian
# SK-OV-3 ovarian = system: SK-OV-3 ovarian
# IGROV1 ovarian = system: IGROV1 ovarian
# OVCAR-3 ovarian = system: OVCAR-3 ovarian
# HS 578T breast = system: HS 578T breast
# NCI/ADR-RES ovarian = system: NCI/ADR-RES ovarian
# UO-31 renal = system: UO-31 renal
Structure (SMILES),growth (SK-MEL-2 melanoma),growth (EKVX NSCLC),growth (SN12C renal),growth (TK-10 renal),growth (ACHN renal),growth (CAKI-1 renal),growth (A498 renal),growth (CCRF-CEM leukemia),growth (MOLT-4 leukemia),growth (SR leukemia),growth (RPMI-8226 leukemia),growth (OVCAR-8 ovarian),growth (OVCAR-5 ovarian),growth (OVCAR-4 ovarian),growth (SK-OV-3 ovarian),growth (IGROV1 ovarian),growth (OVCAR-3 ovarian),growth (HS 578T breast),growth (NCI/ADR-RES ovarian),growth (UO-31 renal)
Cn1cc(-c2nonc2-c2c[nH]c3ccccc23)c2ccccc21,51.2%,26%,23.4%,47.7%,31.1%,20.4%,-13.4% (active),7.68% (active),8.23% (active),11.6%,8.96% (active),16%,25.9%,30.5%,18.9%,24.4%,-17.7% (active),6.76% (active),5.05% (active),
CCSC1=CC(=O)c2ccccc2C1=O,94.2%,92.8%,82.8%,89%,3.01% (active),32.2%,97.8%,-6.88% (active),5.83% (active),,45.7%,49.4%,116%,-95.2% (active),95.6%,59.5%,-26.7% (active),94.8%,71.8%,
COc1ccc(OC)c(Nc2nnc(-c3ccc(Cl)cc3)o2)c1,96.9%,82.5%,90.1%,36%,30.8%,65.3%,96%,108%,88.5%,79.7%,90.4%,85.5%,82.4%,10.5%,90.7%,81.1%,31.8%,51.4%,71.9%,
Cn1cc(/C=C2/C(=O)Nc3ccccc32)c2ccccc21,101%,78.2%,85.7%,119%,83.3%,64.8%,118%,90%,82.4%,94.9%,60.5%,95.5%,106%,86.2%,90.4%,85.1%,90.2%,89.3%,84.7%,
O=C(/C=C/C12c3ccccc3C(c3ccccc31)C1C(=O)NC(=O)C12)c1ccc(F)cc1 (stereo not drawn),-52.2% (active),19.1%,11.2%,16.8%,4.11% (active),16.7%,-6.86% (active),-0.929% (active),2.98% (active),0.421% (active),-24% (active),-64.2% (active),28%,30.3%,-1.75% (active),13.2%,-10.1% (active),23.7%,5.4% (active),
COc1ccc(-c2ccc(-c3ccc(C(=N)N)cn3)s2)cc1,104%,95.6%,86.7%,109%,92%,87.9%,98.8%,4.28% (active),49.1%,3.22% (active),20.1%,65.2%,92.5%,113%,90.6%,,83.9%,97.4%,101%,
O=C1C(Cl)=C(NCCN2CCOCC2)C(=O)c2ncccc21,-23.8% (active),-78.9% (active),-69.2% (active),28.3%,-42.5% (active),88.5%,74.2%,5.23% (active),8.73% (active),-17.9% (active),20.4%,31.1%,-22.8% (active),95.8%,41.5%,-58.8% (active),-63.5% (active),1.02% (active),67.8%,
N#Cc1c(-c2ccccc2)nc2c(c(-c3ccccc3)nn2-c2ccccc2)c1-c1ccc(N2CCOCC2)cc1,102%,103%,93.4%,101%,103%,81.8%,95.1%,64.6%,62.7%,24.5%,76%,99%,102%,103%,108%,87.7%,96%,104%,94.6%,
CC1(C)CCC(S(=O)(=O)c2ccc3c(c2)/C(=N\O)c2cc(S(=O)(=O)N4CCN(c5ccc(F)cc5O)CC4)ccc2-3)CC1,-85.6% (active),-53% (active),19.8%,-82% (active),0.0292% (active),-76.1% (active),-65.3% (active),-63.4% (active),-71.9% (active),-48.5% (active),-45.9% (active),-71.7% (active),-69.3% (active),-94% (active),-98.5% (active),-38.4% (active),-83.4% (active),-54.1% (active),-3.41% (active),
CCN1C(=O)N(CC)C2C1NN=c1s/c(=C3\C(=O)N(CCc4ccccc4)c4ccccc43)c(=O)n12 (stereo not drawn),54.7%,43.6%,17.8%,64.1%,25.5%,27.7%,-3.18% (active),5.65% (active),10.3%,10.7%,,13.5%,20.6%,38.3%,32.3%,18.9%,-16.9% (active),5.14% (active),-9.34% (active),
CCN(CCO)CC(C)Nc1ccc([N+](=O)[O-])c2sc3ccccc3c(=O)c12 (stereo not drawn),36.6%,25.7%,28.2%,58.8%,11.5%,-3.3% (active),50.6%,35.6%,17.3%,13%,40.9%,26.2%,57.7%,,45.6%,-11.3% (active),49.1%,26.8%,37.2%,
O=C(NCc1ccccc1O)c1cccc2ccccc12,86.4%,82.1%,64.9%,98.5%,72.4%,91.9%,56%,101%,79%,,,89.8%,108%,72.7%,89.5%,62%,56.4%,,79.2%,51.5%
Cc1ccc(/C=C(\C#N)C(=O)Nc2ncc(Cc3cc(Cl)ccc3Cl)s2)o1,45.9%,60.4%,58.9%,44.1%,45.4%,23.7%,40.5%,55.4%,40.7%,,,49.8%,69.6%,1.2% (active),62%,71.7%,75.4%,13%,52.5%,
CC(C)c1ccc(C(=O)Nc2sc3cc(O)ccc3c2C#N)cc1,47.6%,52.9%,34.2%,63.4%,47.3%,39.6%,-0.765% (active),12.3%,18.3%,0.658% (active),21.2%,51.2%,87.8%,58%,50.2%,31.1%,16.4%,26.6%,11.2%,
CCn1cc(C(=O)N/N=C/c2ccc(Br)cc2)c(=O)c2cc(F)c(N3CCNC(C)C3)c(F)c21 (stereo not drawn),97.7%,86.9%,52.2%,99.6%,88.8%,68.5%,98%,29.7%,22%,4.35% (active),-14.8% (active),57.8%,94%,,109%,,52.9%,73%,83.3%,
COC(=O)C1=Nc2ccc(F)cc2/C1=C\c1sc(Nc2ccc(O)cc2)nc1O,47.3%,89.8%,85.7%,96.9%,84.9%,55.5%,42.4%,28.2%,30.4%,24.2%,62%,83%,98%,64.8%,102%,68.5%,19.8%,46.1%,94.5%,
COc1ccc(C/C(C)=C(\c2ccc(O)cc2)c2ccc(OCCN3CCCC3)cc2)cc1,100%,101%,100%,121%,97.1%,97%,91.7%,92.3%,85.3%,82.4%,105%,103%,99.1%,104%,100%,103%,108%,101%,104%,
